Results on 10 compounds are retold here after PubChem BioAssay (NCI).

Compounds without any hit were thinned out: in the full panel of roughly 79,000, 15% have a hit. A number with no mark means an inactive call. Calls of active or inactive are those of the source. Rule as the data show it: active = growth inhibition above about 70%; inactive = the rest.

Assay [1] is described as follows: NCI Yeast Anticancer Drug Screen. Data for the rad50 strain (AID 155).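 Also: 0% = growth of vehicle-only cultures of the same strain.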 Conditions: S. cerevisiae rad50 strain growth inhibition, stronger effect = higher value. The method, boiled down: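 Vehicle-treated cultures provide the reference for the growth inhibition reported for compound-exposed, repair-deficient yeast.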
The nature of assay [2]: NCI Yeast Anticancer Drug Screen. Data for the mec2-1 strain (AID 157). Conditions: S. cerevisiae mec2-1 strain, stronger effect = higher value. The method, boiled down: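 Using mec2-1 yeast: add compound, measure growth, express inhibition versus vehicle-treated cultures.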
The nature of assay [3]: NCI Yeast Anticancer Drug Screen. Data for the sgs1 mgt1 strain (AID 161).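 Also: 0% = growth of cultures given vehicle only.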 Conditions: S. cerevisiae sgs1 mgt1 strain, stronger effect = higher value. The method, boiled down: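 Percent growth inhibition was derived by comparing compound-exposed mutant yeast with vehicle-exposed cultures. The strain carries alterations in DNA damage repair.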
Assay [4] in a line: NCI Yeast Anticancer Drug Screen. Data for the cln2 rad14 strain (AID 165).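 Also: 0% = growth equal to vehicle treated cultures.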 Conditions: S. cerevisiae cln2 rad14 strain, stronger effect = higher value. The method, boiled down:
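Yeast strain cln2 rad14, bearing defects in cell cycle control and DNA repair, serves as the test system; values reflect growth inhibition compared with vehicle.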

The nature of assay [5]: NCI Yeast Anticancer Drug Screen. Data for the bub3 strain (AID 167). Conditions: S. cerevisiae bub3 mutant strain, stronger effect = higher value. The method, boiled down:
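Mutant yeast screening strain plus compound; vehicle-treated cultures serve as the 0% inhibition reference.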

Assay [6] is described as follows: NCI Yeast Anticancer Drug Screen. Data for the mlh1 rad18 strain (AID 175). Conditions: S. cerevisiae mlh1 rad18 strain growth inhibition, stronger effect = higher value. The method, boiled down:
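Steps: expose repair-defective yeast to compound; measure growth; express inhibition against vehicle-treated controls.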

Setting [7] is: at 5.0 µM (retest, dose inferred, filed as 0.5).
[8] abbreviates: at 50.0 µM (retest, dose inferred, filed as 5.0).

For the compound `CCCCC1CCCCCCc2[nH]c(/C=C3\N=C(c4ccc[nH]4)C=C3OC)cc21` (configuration not stated), the growth inhibition was 24% in assay [1] (setting [7]); 91% (active) in assay [1] (setting [8]); 82.3% (active) in assay [1] (at 50.0 µM); 23% in assay [2] (setting [7]); 93% (active) in assay [2] (setting [8]); 86.5% (active) in assay [2] (at 50.0 µM). Further, the growth inhibition in assay [3] (setting [7]) is 45%; in assay [3] (setting [8]) it was 93% (active); in assay [3] (at 50.0 µM), 84.8% (active); in assay [4] (setting [7]) it was 39%; in assay [4] (setting [8]), 94% (active); in assay [4] (at 50.0 µM) it was 81.2% (active). In addition, the growth inhibition in assay [5] (setting [7]) was 29%; in assay [5] (setting [8]), 93% (active); in assay [5] (at 50.0 µM), 81.9% (active); in assay [6] (setting [7]), 34%; in assay [6] (setting [8]) it was 90% (active); in assay [6] (at 50.0 µM), 80.5% (active).
As to `O=C(O)c1cc([N+](=O)[O-])c(Cl)c([N+](=O)[O-])c1Cl`, the growth inhibition in assay [1] (setting [7]) was 80% (active); in assay [1] (setting [8]) it was 99% (active); in assay [1] (at 50.0 µM), 62.8%; in assay [2] (setting [7]), 82% (active); in assay [2] (setting [8]) it was 99% (active); in assay [2] (at 50.0 µM), 42.3%. Moreover, the growth inhibition is 20% in assay [3] (setting [7]); 93% (active) in assay [3] (setting [8]); 46.9% in assay [3] (at 50.0 µM); 51% in assay [5] (setting [7]); 96% (active) in assay [5] (setting [8]); 64% in assay [5] (at 50.0 µM). The results for the growth inhibition in assay [6] (setting [7]), in assay [6] (setting [8]) and in assay [6] (at 50.0 µM) were 70% (active), 99% (active) and 49%, respectively.
For the compound `CC[C@](C)(O)C(=O)O[C@H]1C(=O)O[C@@H]2C[C@H]3C(C)=CC(=O)[C@@H](O)[C@]3(C)[C@H]3[C@@]4(O)OC[C@]32[C@@H]1[C@@H](C)[C@H]4O`, the growth inhibition in assay [1] (setting [7]) was 17%; in assay [1] (setting [8]), 94% (active); in assay [1] (at 50.0 µM) it was 68%; in assay [2] (setting [7]), 21%; in assay [2] (setting [8]), 90% (active); in assay [2] (at 50.0 µM), 46.6%. The growth inhibition was 14% in assay [3] (setting [7]); 91% (active) in assay [3] (setting [8]); 61.8% in assay [3] (at 50.0 µM); 33% in assay [4] (setting [7]); 97% (active) in assay [4] (setting [8]); 71.6% (active) in assay [4] (at 50.0 µM). Besides, the growth inhibition in assay [5] (setting [7]) was 6%; in assay [5] (setting [8]) it was 97% (active); in assay [5] (at 50.0 µM), 70.3% (active); in assay [6] (setting [7]), 9%; in assay [6] (setting [8]), 94% (active); in assay [6] (at 50.0 µM) it was 74.3% (active).
Turning to `C/C(=N\N=C(\[Se])N1CCN(c2ccccn2)CC1)c1ccccn1`, the growth inhibition is -2% in assay [1] (setting [7]); 88% (active) in assay [1] (setting [8]); 70.3% (active) in assay [1] (at 50.0 µM); -1% in assay [2] (setting [7]); 98% (active) in assay [2] (setting [8]); 70% in assay [2] (at 50.0 µM). The growth inhibition in assay [3] (setting [7]) was 5%; in assay [3] (setting [8]) it was 95% (active); in assay [3] (at 50.0 µM), 82% (active); in assay [5] (setting [7]), 9%; in assay [5] (setting [8]), 96% (active); in assay [5] (at 50.0 µM) it was 93.2% (active). The growth inhibition in assay [6] (setting [7]) is 59%; in assay [6] (setting [8]) it was 93% (active); in assay [6] (at 50.0 µM), 78.2% (active).
As for `CCC[CH2][Sn]1([CH2]CCC)[O]Cc2nc(C)ccc2[O]1`, the growth inhibition in assay [2] (setting [7]) was 29%; in assay [2] (setting [8]), 96% (active); in assay [2] (at 50.0 µM), 81.8% (active); in assay [3] (setting [7]), 40%; in assay [3] (setting [8]), 96% (active); in assay [3] (at 50.0 µM), 80% (active). For the same compound, the growth inhibition in assay [4] (setting [7]) is 15%; in assay [4] (setting [8]), 93% (active); in assay [4] (at 50.0 µM), 71.9% (active); in assay [5] (setting [7]), 33%; in assay [5] (setting [8]), 96% (active); in assay [5] (at 50.0 µM), 83.7% (active).
With `CC(C(=O)C1CCCCC1)[n+]1ccccc1` (configuration not stated), the growth inhibition in assay [1] (setting [7]) is 1%; in assay [1] (setting [8]), -2%; in assay [1] (at 50.0 µM), -1.2%; in assay [2] (setting [7]), 1%; in assay [2] (setting [8]), 1%; in assay [2] (at 50.0 µM), 1.3%. The growth inhibition in assay [3] (setting [7]) is 0%; in assay [3] (setting [8]), -2%; in assay [3] (at 50.0 µM), -2.3%; in assay [5] (setting [7]), 3%; in assay [5] (setting [8]), 1%; in assay [5] (at 50.0 µM), 11.2%. Besides, the growth inhibition in assay [6] (setting [7]) is -4%; in assay [6] (setting [8]) it was -6%; in assay [6] (at 50.0 µM) it was -5.85%.
Turning to `NCC(O)c1cccc(O)c1` (configuration not stated), the growth inhibition in assay [2] (setting [7]) was -12%; in assay [2] (setting [8]), 50%; in assay [2] (at 50.0 µM) it was 40.2%; in assay [3] (setting [7]) it was -8%; in assay [3] (setting [8]), 51%; in assay [3] (at 50.0 µM), 66.3%. The growth inhibition is 24% in assay [4] (setting [7]); 65% in assay [4] (setting [8]); 60% in assay [4] (at 50.0 µM); 12% in assay [5] (setting [7]); 77% (active) in assay [5] (setting [8]); 75.2% (active) in assay [5] (at 50.0 µM). Moreover, the growth inhibition was 11% in assay [6] (setting [7]), 92% (active) in assay [6] (setting [8]) and 65.3% in assay [6] (at 50.0 µM).
In the case of `COc1cc2c(cc1OC)C13CCN4CC5=CCOC6CC(=O)N2C1C6C5CC43` (configuration not stated) (tested in a mixture with another compound), the growth inhibition in assay [1] (setting [7]) is -6%; in assay [1] (setting [8]), -24%; in assay [1] (at 50.0 µM), 7.15% [middle of 6 runs]; in assay [2] (setting [7]), -2%; in assay [2] (setting [8]) it was 1%; in assay [3] (setting [7]) it was -13%. The growth inhibition is -8% in assay [3] (setting [8]); -3% in assay [4] (setting [7]); 2% in assay [4] (setting [8]); 0% in assay [5] (setting [7]); -2% in assay [5] (setting [8]); -1.4% [middle of 6 runs] in assay [5] (at 50.0 µM). The growth inhibition is -2% in assay [6] (setting [7]) and -4% in assay [6] (setting [8]).
For `C[C@]12CC/C(=N\NC(=O)c3ccncc3)C[C@@H]1CC[C@@H]1[C@@H]2CC[C@]2(C)[C@@H](O)CC[C@@H]12`, the growth inhibition in assay [1] (setting [7]) was 0%; in assay [1] (setting [8]) it was 52%; in assay [1] (at 50.0 µM) it was 68.9%; in assay [2] (setting [7]) it was 5%; in assay [2] (setting [8]), 54%; in assay [2] (at 50.0 µM), 29.1%. The growth inhibition is 13% in assay [3] (setting [7]); 65% in assay [3] (setting [8]); 77.3% (active) in assay [3] (at 50.0 µM); 6% in assay [4] (setting [7]); 8% in assay [4] (setting [8]); 66.8% in assay [4] (at 50.0 µM). Besides, the results for the growth inhibition in assay [6] (setting [7]), in assay [6] (setting [8]) and in assay [6] (at 50.0 µM) were 10%, 46% and 59.1%, respectively.
Turning to `COC(=O)[C@@]12OC[C@]34[C@H]([C@@H](O)[C@@H]1O)[C@@]1(C)CC(=O)C(O)=C(C)[C@@H]1C[C@H]3OC(=O)[C@H](OC(=O)/C=C(\C)C(C)C)[C@@H]24`, the growth inhibition was 96% (active) in assay [1] (setting [7]); 99% (active) in assay [1] (setting [8]); 91.5% (active) in assay [1] (at 50.0 µM); 95% (active) in assay [2] (setting [7]); 100% (active) in assay [2] (setting [8]); 93.7% (active) in assay [2] (at 50.0 µM). Besides, the growth inhibition is 96% (active) in assay [3] (setting [7]); 99% (active) in assay [3] (setting [8]); 93% (active) in assay [3] (at 50.0 µM); 96% (active) in assay [4] (setting [7]); 99% (active) in assay [4] (setting [8]); 90.8% (active) in assay [4] (at 50.0 µM). In addition, the values for the growth inhibition in assay [6] (setting [7]), in assay [6] (setting [8]) and in assay [6] (at 50.0 µM) were 97% (active), 99% (active) and 92% (active), respectively.
